Screens deposited in PubChem BioAssay by National Center for Advancing Translational Sciences (NCATS).
Sampled rows, rich in hits. Any-hit rate of the full collection: about 18%.
TDP1 cell noCPT: qHTS for Inhibitors of human tyrosyl-DNA phosphodiesterase 1 (TDP1): qHTS in cells in absence of CPT. actives 15% (n = 420,000). Potency, µM (top dose mostly 46.2 µM), for the others: at the top dose activity change, negative = growth inhibition, most hits filed as inhibitors. DT40 Tdp1-/- hTDP1 cells, no CPT, ATP luminescence, 48 h; further: potency means the concentration at half of the fitted maximal effect; nearly all actives have a fitted effect of over 55% in size
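Luminescent ATP content (CellTiter-Glo) served as the growth readout. Knockout chicken DT40 cells expressing human TDP1 were exposed to compounds without camptothecin for a minimum 48 hr at 37 °C.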
TDP1 block: TDP1 (human) enzyme inhibition; Q9NUW8; recombinant TDP1, AlphaScreen DNA substrate cleavage; Potency, µM (titrated, usually from 130 µM), inactives show at the highest dose activity change, negative = inhibition, hits mostly inhibitors; actives 0.28% (n = 350,000); AID 485290; further: potency means the concentration at half of the fitted maximal effect; nearly all actives have a fitted effect of over 40% in size
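Tdp1 1 nM final; 15 min RT w/ cpd; substrate 15 nM, 5 min; beads 10 ug/ml, 10 min; AlphaScreen read. Neg ctrl: no enzyme.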
CtBP-E1A blk: blocks the CtBP interaction with E1A; AlphaScreen GST-E1A/His-CtBP binding, 1536-well; hits give low values; actives 0.49% (n = 340,000); activity change, % (concentration not given with the values); in the data active means activity change below about -65%; inconclusive means mostly about -30% to -63%
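Protein mix (5X: 125 nM each GST-E1A, His-CtBP) was incubated with pinned compound 2 h at 37 deg C in dark, in 50 mM Tris pH 8.0 buffer with 300 mM NaCl. Glutathione donor and nickel acceptor beads followed; AlphaScreen signal read after 1 h.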
IL1B secr inh: inhibitors of inflammasome signaling (IL-1 beta secretion). THP-1 LPS/ATP IL-1B secretion, AlphaLISA, 16 h; hits give low values. activity change, % at 57.5 µM. actives 4.7% (n = 360,000); in the data active means activity change below about -50%; inconclusive means mostly about -30% to -49%
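Secreted IL-1B measured by AlphaLISA bead assay after 16 h compound exposure of THP-1 cells; compounds (final up to 57.5 uM) added 1 h before LPS (250 ng/mL) and ATP (1.25 mM) stimulation; lower signal means less secretion.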
Six1-Eya2 blk: Six1/Eya2 interaction inhibition. Q15475+O00167. AlphaScreen GST-Six1/His-Eya2 binding, biochemical; hits give low values. activity change, % (no concentration beside the values). actives 0.56% (n = 360,000); in the data active means activity change below about -65%; inconclusive means mostly about -30% to -63%
Target sequence (O00167 whole entry, looked up): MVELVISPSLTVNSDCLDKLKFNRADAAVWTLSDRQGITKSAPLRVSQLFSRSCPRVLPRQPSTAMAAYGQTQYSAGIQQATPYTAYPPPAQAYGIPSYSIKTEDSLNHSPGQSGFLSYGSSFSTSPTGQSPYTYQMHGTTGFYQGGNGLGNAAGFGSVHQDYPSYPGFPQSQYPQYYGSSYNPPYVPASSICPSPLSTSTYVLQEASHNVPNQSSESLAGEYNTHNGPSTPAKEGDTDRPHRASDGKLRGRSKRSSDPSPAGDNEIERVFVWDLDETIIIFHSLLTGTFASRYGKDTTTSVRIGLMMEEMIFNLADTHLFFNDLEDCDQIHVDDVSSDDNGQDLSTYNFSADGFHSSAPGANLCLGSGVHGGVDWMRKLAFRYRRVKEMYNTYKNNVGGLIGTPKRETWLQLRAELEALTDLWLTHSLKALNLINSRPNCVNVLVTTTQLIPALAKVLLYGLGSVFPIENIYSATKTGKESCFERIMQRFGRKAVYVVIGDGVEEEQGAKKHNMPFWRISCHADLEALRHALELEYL
Target sequence (Q15475 whole entry, looked up): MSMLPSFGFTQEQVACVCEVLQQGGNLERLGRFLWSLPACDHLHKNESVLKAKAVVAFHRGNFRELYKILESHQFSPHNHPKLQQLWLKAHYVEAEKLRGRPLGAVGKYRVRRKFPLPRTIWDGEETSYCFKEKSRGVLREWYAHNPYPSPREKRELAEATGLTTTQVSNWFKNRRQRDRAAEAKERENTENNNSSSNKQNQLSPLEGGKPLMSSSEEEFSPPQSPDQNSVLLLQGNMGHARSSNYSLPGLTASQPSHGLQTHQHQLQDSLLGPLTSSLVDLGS
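AlphaScreen luminescence read after one hour at 37 °C in darkness. Pin-transferred compounds met GST-Six1 and His-Eya2 protein (5X stock 250 nM/500 nM) plus glutathione donor and Ni-chelate acceptor beads (5X, 50 ug/mL).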
TDP1 cell CPT: DT40-hTDP1 cell growth loss with CPT. actives 12% (n = 420,000). chicken DT40 Tdp1-/-;hTDP1 cells + 20 nM CPT, ATP luminescence, 48 h. Potency, µM (series often up to 46.2 µM), without a hit: at the top dose activity change, negative = growth inhibition, usual class: inhibitors; further: potency means the concentration at half of the fitted maximal effect; nearly all actives have a fitted effect of over 55% in size
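Cell growth measured by CellTiter-Glo luminescence after a minimum 48 h, 37 C compound exposure with 20 nM CPT in Tdp1-knockout DT40 cells stably expressing hTDP1, seeded 400/well; qHTS titration format.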
Starred values were filed as active, the others as inactive; i = inactive; ? = inconclusive; . = not tested or not shown; [ ] = another dose, or the depositor's remark. Unless noted, the call rests on the fitted dose curve; in most records, active means well fitted curve in the direction sought with a large enough effect; inconclusive means small, poorly fitted or top-dose-only effect, or another doubt; inactive means no such curve, though single readings can be large; an effect the other way counts as inactive or inconclusive. On the % scale 0 is the no-effect control and ±100 the full control effect.

SMILES | TDP1 cell noCPT | TDP1 block | CtBP-E1A blk | IL1B secr inh | Six1-Eya2 blk | TDP1 cell CPT
COC(=O)C1CC(=O)c2ccsc2C1 (configuration not stated) | 16% | 0% | -3 | 12 | 1 | -16%
COc1cccc(CN(C)CC(=O)Nc2cc(S(=O)(=O)N3CCCC3)ccc2Cl)c1OC | ? | -14% | -8 | -15 | -7 | 21µM*
CCc1ccc(OCC(=O)NNC(=O)Cc2c(F)cccc2Cl)cc1 | -13% | 0%[0.505 µM] | -23 | -7 | -7 | 3%
CN1CCN(C(=S)c2cn(Cc3ccc(Br)cc3)c3ccccc23)CC1 | ? | 10% | . | -11 | -4 | 21µM*
CCOC(=O)Cn1nc(/C=C/c2ccc(C)cc2)ccc1=O | 23µM* | 3% | 10 | -28 | 11 | ?
Cc1ccc(C(=O)OC(C(=O)Nc2ccc(Cl)cc2C(F)(F)F)c2ccccc2)cc1 (configuration not stated) | 23µM* | 1% | 2 | 14 | 27 | ?
COc1ccc(CNC(=O)C2CCN(c3nc4ccc(C)cc4[nH]3)CC2)cc1 | 10µM* | 3% | . | . | . | ?
COc1ccc(/C=N\NC(=O)c2ccccc2)cc1COc1ccccc1 | ? | 3%[56.1 µM] | 2 | i | -22 | ?
COc1ccc(C2CC(=O)c3cnc(NC(=O)c4ccccc4)nc3C2)c(OC)c1 (configuration not stated) | 7.3µM* | 8% | 0 | 0 | 7 | 6.5µM*
COc1ccc(C2C3=C(CC(C)(C)CC3=O)N(CC(=O)O)C3=C2C(=O)CC(C)(C)C3)cc1OC | 2% | . | 8 | 12 | 2 | -1%
COc1ccccc1C(=O)Nc1ccc2oc(-c3cccc(Cl)c3Cl)nc2c1 | -8% | 0%[12.3 µM] | . | . | . | -2%
Cc1ccc(S(=O)(=O)N2CCOCC2)cc1C(=O)OCC(=O)NC1CCCC(C)C1C (configuration not stated) | 4.6µM* | -7% | 3 | 20 | 2 | 15µM*
CN(C)c1ccc(-c2cc([C@H]3[C@@H]4C=CCC[C@@]4(C)C(=O)N3Cc3ccccc3)ccc2F)cc1 | 23µM* | 7% | ? | -15 | ? | ?
COc1ccc(CN2CCN(CCc3ccccc3)C(CCO)C2)c(Cl)c1OC (configuration not stated) | ? | . | -3 | 25 | -5 | ?
NNC(=O)c1[nH]c2ccc([N+](=O)[O-])cc2c1-c1ccccc1 | 23µM* | . | . | 26 | -8 | 21µM*
O=C(CN1CCN(C(=O)c2ccco2)CC1)Nc1cc(S(=O)(=O)N2CCCC2)ccc1Cl | 6.5µM* | . | 32 | -16 | -5 | ?
Nc1cc([N+](=O)[O-])ccc1Nc1ccccc1 | 6.5µM* | 7% | -27 | -103* | -19 | 15µM*
CCCc1nc2oc3cc(OC)ccc3c(=O)c2c(=O)n1CCc1ccccc1 | 23µM* | 5% | -3 | -11 | -14 | 21µM*
CCCN(C(=O)CSCc1c(C)noc1C)c1c(N)n(Cc2ccccc2)c(=O)[nH]c1=O | -1% | . | 2 | 3 | 6 | 6%
FC(F)(F)c1cccc(Cc2noc(CN(Cc3ccccn3)CC3CCCO3)n2)c1 (configuration not stated) | 21µM* | . | 4 | 4 | 8 | 21µM*
CC(C)(C)OC(=O)N(Cc1ccccc1)Cc1ccccc1OCc1ccc(NC(=O)C2CCC2)cc1 | ? | . | 9 | -68* | -10 | 18µM*
CN(CC(=O)Nc1ccccc1C(F)(F)F)C(=O)COc1ccccc1Cc1ccccc1 | 16µM* | 0% | 20 | -14 | -4 | ?
C/C(CCc1ccc2c(c1)OCO2)=N\NC(=S)NC(C)C | 16µM* | 7% | 8 | -10 | -1 | 18µM*
CN(C)c1ccc(CNC(=O)CN2C(=O)CSc3ccc(S(=O)(=O)N4CCCC4)cc32)cc1 | -29% | 5% | . | . | . | ?
O=C(Nc1ccc(Cl)c(Cl)c1)N[C@@H]1CC[C@@H](CCn2cc(C3CCCCC3)nn2)O[C@@H]1CO | 21µM* | . | -1 | 58 | -6 | ?
SMILES | TDP1 cell noCPT | TDP1 block | CtBP-E1A blk | IL1B secr inh | Six1-Eya2 blk | TDP1 cell CPT
C1=Nc2ccccc2CN1c1ccccc1 | ? | -1% | 5 | 8 | 1 | -4%
Cc1ccc(CNC(=O)c2ccc3c(c2)nc(C)n3-c2cc(C)cc(C)c2)cc1 | ? | 8% | . | . | . | ?
Cc1ccc(C(=O)Nc2nc(-c3ccc([N+](=O)[O-])cc3)cs2)o1 | 12µM* | 0% | 3 | -8 | 1 | 15µM*
O=C(Cn1nc(CNc2ccc(Cl)cc2)[n+]2c1CCCCC2)c1ccccc1 | 8.2µM* | 3% | 2 | -53* | -6 | 5.2µM*
COc1cccc(/C=N/NC(=O)CNC(=O)C2COc3ccccc3O2)c1O (configuration not stated) | 3.7µM* | 3% | -83* | 195 | ? | 5.8µM*
CCS(=O)(=O)N1N=C(c2ccc(C)cc2)CC1c1cc2ccc(OC)cc2nc1Cl (configuration not stated) | ? | 1% | . | . | . | ?
COc1ccccc1NC(=O)COC(=O)c1[nH]c(=O)[nH]c(=O)c1N | 7% | 1% | -1 | 28 | -2 | -4%
CC(C)c1ccc2[nH]c(O)c(N=NC(=O)c3cccc(S(=O)(=O)Nc4cccc(Cl)c4)c3)c2c1 | ? | . | 3 | 3 | -1 | ?
CCOC(=O)[C@H]1[C@H]2COc3ccc(C)cc3[C@@H]2N2C(=O)c3cc(Br)ccc3NC(=O)[C@@]12C | ? | 2% | -1 | -2 | -10 | ?
COc1ccc(C(=O)N2CC3(CC(c4cccc(NC(=O)COc5ccc(Cl)cc5)c4)=NO3)C[C@@H]2C(N)=O)cc1 (some centres not stated) | ? | 7% | -4 | -57* | -12 | 21µM*
COC(=O)c1sccc1S(=O)(=O)N1CCN(c2ccc(C)cc2C)CC1 | 23µM* | 3% | . | . | . | ?
O=C(NCC(=O)N(c1ccc(Cl)cc1)C(C(=O)NC1CCCC1)c1ccncc1)c1ccco1 (configuration not stated) | -1% | . | 6 | -8 | 7 | 23%
COc1ccc(/C=N/NC(=O)c2ccc(OC)c(OC)c2)cc1COc1c(F)c(F)c(F)c(F)c1F | ? | 3% | 0 | 32 | 3 | 16µM*
COc1ccc(C(=O)N/N=C/c2cc3ccccc3[nH]c2=O)cc1 | 7% | 2% | ? | 5 | ? | -19%
CCOc1ccc(CN2CCN(c3ncnc4sc5c(c34)CC(C)CC5)CC2)cc1 (configuration not stated) | ? | . | . | . | . | -20%
Cc1ccc(/C=C2\SC(=S)N(CCCC(=O)Nc3ccc(O)cc3)C2=O)cc1 | -3% | . | -19 | 20 | -3 | 1%
COc1cccc(-c2nc(S(=O)(=O)c3ccccc3)c(N3CCCCC3)o2)c1 | 16µM* | . | . | . | . | ?
CC1CCCN(c2nc3c(c(=O)[nH]c(=O)n3C)n2CCSc2nc3ccccc3o2)C1 (configuration not stated) | -18% | 7% | -7 | 12 | -8 | -7%
